Counter-ions that a name gives are not always drawn.
Tested on: PBMC-derived induced microglia-like cells (piMGLC)
Assay: synaptosome phagocytic index relative to DMSO control (fraction of DMSO); higher = more phagocytosis
Details: concentration: 10 uM (2 uM for compounds listed in Table S2); pretreatment time: 24 h; assay time: 3 h

| SMILES | synaptosome phagocytic index |
| --- | --- |
| Cn1ncc(-c2nn(C)c3ncnc(N4CCC4)c23)c1-c1ccc(C(F)(F)F)cc1 | 0.505 |
| Nc1nc2[nH]cc(CCc3ccc(C(=O)N[C@@H](CCC(=O)O)C(=O)O)cc3)c2c(=O)[nH]1 [Pemetrexed_(disodium_hemipenta_hydrate)] | 1.03 |
| Cc1ccc(C(=O)NCCCCCC(=O)Nc2ccccc2N)cc1 | 0.694 |
| CC[C@H](COc1cccnc1C1CCN(C(=O)[C@@H](Cc2ccc(Cl)cc2Cl)NC(=O)N2CCCC2)CC1)N1CCCC1 | 0.292 |
| CS(=O)(=O)CCNCc1ccc(-c2ccc3ncnc(Nc4ccc(OCc5cccc(F)c5)c(Cl)c4)c3c2)o1 [Lapatinib_(ditosylate)] | 0.126 |
| CC1OC2(CS1)CN1CCC2CC1 (stereo not drawn) [Cevimeline_(hydrochloride_hemihydrate)] | 0.63 |
| Cc1cc(-c2nncc3c(C(C)(C)C)c(OCc4ncnn4C)nn23)no1 | 0.814 |
| O=C(c1ccc(F)cc1)N1CCC[C@H](c2nc(-c3ccc(F)cc3)no2)C1 | 0.938 |
| CCc1cccc2c3c([nH]c12)C(CC)(CC(=O)O)OCC3 (stereo not drawn) [Etodolac] | 1.01 |
| C[C@@H](C(=O)O)c1ccc(-c2ccccc2)c(F)c1 [Tarenflurbil] | 1.11 |
| CC(C)n1c(=O)n(C)c2cnc3cc(F)c(-c4ccc(OCCCN5CCCCC5)nc4)cc3c21 | 0.706 |
| O=C(NCc1ccc(F)cc1)N1CCN2C(=O)OC(c3ccccc3)(c3ccccc3)C2C1 (stereo not drawn) | 0.552 |
| CO[C@H]1C[C@@H]2CC[C@@H](C)[C@@](O)(O2)C(=O)C(=O)N2CCCC[C@H]2C(=O)O[C@H]([C@H](C)C[C@@H]2CC[C@@H](OCCO)[C@H](OC)C2)CC(=O)[C@H](C)/C=C(\C)[C@@H](O)[C@@H](OC)C(=O)[C@H](C)C[C@H](C)/C=C/C=C/C=C/1C [Everolimus] | 0.223 |

From the supplement of paper PMC12339681
